Compound activity as filed in PubChem BioAssay.
CYP2C19 activ – human CYP2C19 activators, primary screen, biochemical, luminescence. recombinant CYP2C19, luciferin-H EGE luminescence; stronger effect = higher value; 0 = fully inhibited enzyme, 1 = untreated enzyme. activation factor at 5 µM. Cytochrome P450 2C19 (Homo sapiens), P33261. 96,000 tested, under 10 active;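 active means activation factor of at least 2 at 5 µM in the primary screen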;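 further: 0 = wells with 2.5 mM tranylcypromine and 1 = vehicle-only wells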
CYP2C19 inh – blockers of cytochrome P450 2C19 activity – biochemical, luminescence, ADME assay, primary screen | P33261 | CYP2C19 Supersomes, luciferin-H EGE luminescence, 30 min | inhibition, % at 5 µM | hit rate 21% among 96,000 | AID 778, 2007;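 active means CYP2C19 inhibition above a set limit at 5 µM in the primary screen, cut at about 50% in these data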;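 further: plate controls were negative control wells for no effect and 2.5 mM tranylcypromine positive control for full effect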
CYP2C9 inh – blockers of cytochrome P450 2C9 activity – biochemical, luminescence, ADME assay, primary screen; P11712; CYP2C9 Supersomes, luciferin-H conversion; inhibition, % at 5 µM; hit rate 20% among 96,000; AID 777, 2007;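 active means blocking of liver enzyme CYP2C9 beyond about 50% at 5 µM, limit read from the data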
CYP2C9 act – human CYP2C9 activators, primary screen, biochemical, luminescence; Cytochrome P450 2C9 (Homo sapiens), P11712; hit rate 1.4% among 96,000; activation factor at 5 µM; AID 1024, 2008; recombinant CYP2C9, luciferin-H conversion; stronger effect = higher value; factor 1 = untreated enzyme, 0 = blocked;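 active means activation factor of 2 or more for CYP2C9 at a 5 µM dose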;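 further: 0 = sulfaphenazole-blocked wells and 1 = vehicle-only wells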
Measles CPE – compounds protecting cells from measles virus cytopathic effect, primary screen, measles RdRp inhibitor project, single point, MLSMR library, absorbance | hit rate 1.5% among 140,000 | protection (pct of control), % at 4 µM | Measles virus-infected cells, CPE protection; in the data active means protection mostly above about 24%, no sharp cut-off; inactive means mostly below about 26%
Starred values were filed as active, the others as inactive; . = no result shown. A selection: hits, their analogues and other compounds. The true share with any hit is near 22%.

SMILES	CYP2C19 activ	CYP2C19 inh	CYP2C9 inh	CYP2C9 act	Measles CPE
Nc1c(C(=O)NCc2ccccc2)sc2nc(N3CCOCC3)c3c(c12)CCCC3	0.8	21.6	86.3*	0.1	-1.2
CCOc1cc(C(=O)NC(C)c2ccncc2)cc(OCC)c1OCC (centres undefined)	0.2	80.0*	80.5*	0.2	2.9
CN(C)c1ccc(C(=S)N2CCOCC2)cc1Br	0.7	30.3	-142.0	2.4*	32.8
CCNC(=O)OCCC12CC3CC(CC(C3)C1)C2	.	.	.	.	8.8
COc1cccc(C(=O)N2CCN(Cc3ccc4c(c3)OCO4)CC2)c1OC	0.9	8.6	-20.2	1.2	9.0
COc1cccc(-n2cnc(=O)c3cccnc32)c1	.	.	.	.	6.8
COc1ccccc1NC(=O)CCCC(=O)OCC(F)(F)C(F)F	0.1	87.1*	-181.9	2.8*	8.5
CCc1ccc2[nH]c(=O)c(CN(Cc3ccc(OC)cc3)Cc3nnnn3CCOC)cc2c1	0.5	54.6*	57.0*	0.4	2.2
O=C(COc1ccccc1)Nc1ccc2c(c1)Cc1cc(NC(=O)COc3ccccc3)ccc1-2	.	.	.	.	3.2
